Screens (PubChem)
L3MBTL1 inh: inhibitors of human L3MBTL1; actives 0.66% (n = 230,000); AlphaScreen L3MBTL1–H3K9me1 peptide binding; Q9Y468; AID 485360; Potency, µM (top dose mostly 57.1 µM), for the others: at the top dose activity, negative = inhibition, most hits filed as inhibitors; further: on the % scale 0 is the no-effect control and ±100 the full control effect; nearly all actives have a fitted effect of over 60% in size
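Read-out is AlphaScreen signal from streptavidin donor and nickel chelate acceptor beads (10 ug/mL final each) bridging L3MBTL1 (50 nM) and biotinylated K9-monomethylated H3(1-15) peptide (75 nM), after 30 min compound exposure at room temperature.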
HP1b chromo inh: inhibitors of HP1-beta chromodomain binding to methylated histone tails; actives 0.56% (n = 390,000); P83916; Potency, µM (series often up to 114 µM), without a hit: top-dose activity change, negative = inhibition, most hits filed as inhibitors; AID 540317; AlphaScreen HP1-beta / biotin-H3K9me3 peptide binding; further: nearly all actives have a fitted effect of over 70% in size
Target sequence (P83916 whole entry, looked up): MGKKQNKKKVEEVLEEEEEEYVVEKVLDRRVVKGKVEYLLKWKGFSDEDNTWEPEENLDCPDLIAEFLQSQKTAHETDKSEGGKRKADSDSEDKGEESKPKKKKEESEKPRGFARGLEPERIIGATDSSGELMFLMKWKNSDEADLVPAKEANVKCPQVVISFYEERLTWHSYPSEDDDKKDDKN
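HP1-beta protein (50 nM final) preincubated 30 min at room temperature with biotinylated H3(1-18)K9me3 peptide (50 nM) in PBS pH 7.4, 0.01% Tween-20, then compound added for 30 min. AlphaScreen streptavidin donor/nickel chelate acceptor beads (10 ug/mL final), 30 min dark, luminescence read.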
JMJD2A Tudor inh: inhibitors of human JMJD2A Tudor domain | O75164 | AlphaScreen JMJD2A-Tudor / H3K4me3 peptide binding | Potency, µM (top dose mostly 114 µM), for the others: at the highest dose activity change, negative = inhibition, usual class: inhibitors | actives 4.4% (n = 390,000); further: on the % scale 0 is the no-effect control and ±100 the full control effect; nearly all actives have a fitted effect of over 50% in size
BAZ2B block: BAZ2B (human) inhibition; Q9UIF8; AlphaScreen BAZ2B-H3K14Ac peptide displacement; Potency, µM (top dose mostly 114 µM), without a hit: at the top dose activity change, negative = inhibition, actives largely listed as inhibitors; actives 4.4% (n = 360,000); AID 504333; further: on the % scale 0 is the no-effect control and ±100 the full control effect; nearly all actives have a fitted effect of over 60% in size
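Complex of BAZ2B and biotin-H3K14Ac (50 nM apiece) forms over 30 min at RT, then faces library compounds up to 110 uM for another 30 min; AlphaScreen beads added, 20 min dark incubation, luminescence read.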
GLS inhibitor: inhibitors of human glutaminase (GLS); Potency, µM (top dose mostly 45.5 µM), without a hit: top-dose activity change, negative = inhibition, most hits filed as inhibitors; GLS enzymatic activity, qHTS titration; actives 0.21% (n = 410,000); O94925; further: on the % scale 0 is the no-effect control and ±100 the full control effect
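Assay buffer: 45 mM KH2PO4 pH 8.2, 0.02% Tween-20. hKGA acts on L-glutamine (1 mM solution added); product glutamate is reported by an oxidase/peroxidase Amplex Red coupling, with fluorescence taken at baseline and 30 min.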
G9a inh: inhibitors of human histone lysine methyltransferase G9a; Q96KQ7; AID 504332; Potency, µM (top dose mostly 102 µM), for inactives: at the top dose activity, negative = inhibition, most hits filed as inhibitors; actives 8.8% (n = 350,000); G9a H3K9 monomethylation, AlphaScreen, 2 h; further: on the % scale 0 is the no-effect control and ±100 the full control effect; nearly all actives have a fitted effect of over 75% in size
Target sequence (Q96KQ7 913-1193 limits assumed): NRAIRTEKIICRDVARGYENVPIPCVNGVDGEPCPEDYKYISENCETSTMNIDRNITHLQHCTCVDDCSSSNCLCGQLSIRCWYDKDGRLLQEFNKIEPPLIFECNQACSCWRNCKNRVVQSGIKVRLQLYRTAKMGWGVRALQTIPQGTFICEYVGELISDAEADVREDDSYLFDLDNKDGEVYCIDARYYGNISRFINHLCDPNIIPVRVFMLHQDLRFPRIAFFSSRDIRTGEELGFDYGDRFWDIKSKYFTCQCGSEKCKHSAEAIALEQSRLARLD
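Chemiluminescent proximity detection of H3K9 monomethylation, read after 10 min bead incubation in the dark. Reaction: 20 nM G9a, 500 nM biotin-H3K9 peptide, 20 uM SAM cofactor, 2 h, room temperature, following 15 min enzyme-compound preincubation.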
* hit, by the source's call; ? = inconclusive; . = no result shown; [ ] = dose if it differs, or a comment. An excerpt weighted towards active compounds, which were near 10% of everything screened. The call rests on the fitted dose curve; in most records, active means well fitted curve in the direction sought with a large enough effect; inconclusive means small, poorly fitted or top-dose-only effect, or another doubt; inactive means no such curve, though single readings can be large; an effect the other way counts as inactive or inconclusive. Potency means the concentration at half of the fitted maximal effect.

SMILES	L3MBTL1 inh	HP1b chromo inh	JMJD2A Tudor inh	BAZ2B block	GLS inhibitor	G9a inh
CNC(=S)Nc1ccc(OCc2ccccc2)cc1	-6%[11.4 µM]	20%	-19%	-35%	22%	-44%
CC(C)(C)OC(=O)N1CCC(c2c(C(=O)N3CCN(c4ccc(Cl)cc4)CC3)cnn2-c2ccc(F)cc2F)CC1	.	5%	?	-3%[57.1 µM]	8%	-41%[59 µM]
Cc1ccc2nc(-c3ccccn3)c(Nc3ccc(F)cc3)n2c1	.	26%	?	5.6µM*	0%	12%[59 µM]
Cc1nonc1C(=O)N/N=C/c1ccc(O)c(O)c1	0%	-31%	7.1µM*	-36%	?	45µM*
Nc1c(/C=C2/C=CC(=O)C(O)=C2)c(=O)nc2sc(CC(=O)N3CCCC3)nn12	.	?	25µM*	20µM*	?	35µM*
CCOc1ccccc1N(C)C(=O)c1cc(S(=O)(=O)NCc2ccc(C)cc2)ccc1F	.	0%	-13%	-2%	-2%	-12%[59 µM]
O=C(Nc1ccc2c(c1)OCCO2)C1CC1c1ccccc1 (stereo not given)	3%	11%	-20%	-10%	5%	6%[59 µM]
COc1ccc(S(=O)(=O)NC(C)C(=O)Nc2ccccc2C(F)(F)F)cc1 (stereo not given)	.	19%	5%	-4%	-6%	11µM*
Cc1ccccc1N=CC=C1OC(C)(C)C(C)(C)O1	-9%	22%	-13%	1%	1%	40µM*
Cc1ccc(C)c(S(=O)(=O)N2CCCOC2CNC(=O)C(=O)NCCCn2ccnc2)c1 (stereo not given)	-23%	?	-33%	45µM*	12%	2%[59 µM]
O=C(NC1CC1)C1Nc2ccc(OC(F)(F)F)cc2C2C=CCC12 (stereo not given)	.	38%	-17%	.	21%	.
Cc1ccccc1-n1c(-c2ccc(=O)[nH]n2)n[nH]c1=S	3%	-2%	?	?	-5%	18µM*
COc1ccc(CCNC(=O)c2ccc(OCC(=O)N3CCOCC3)c(OC)c2)cc1	-1%	17%	-16%	-4%	-1%	8.9µM*
CCOC(=O)Cc1csc(NC(=O)/C=C/c2ccco2)n1	.	20%	-22%	-28%	-19%	50µM*
N#Cc1c(NC(=O)COC(=O)C2CC3C=CC2C3)oc(-c2ccccc2)c1-c1ccccc1 (stereo not given)	-9%	7%	-2%[11.4 µM]	?	-2%	7.1µM*
CCc1ccccc1N(C)C(=O)Cn1cnc2sc(C)c(S(=O)(=O)N3CCN(c4ncccn4)CC3)c2c1=O	.	12%	-27%	-1%	-5%	-2%[59 µM]
Cc1cc2nn(-c3ccc(F)cc3)nc2cc1NC(=O)c1cccc2c(Cl)cccc12	.	30%	1%	-7%	1%	-5%[59 µM]
Cc1cccc(CN2C(=O)c3ccccc3S(=O)(=O)c3ccc(C(=O)N4CCN(c5cc(C)ccc5C)CC4)cc32)c1	.	24%	-14%	-23%	1%	?
CCOC(=O)c1cc2c(=O)n3ccccc3nc2n(Cc2ccco2)c1=NC(=O)c1cccc(Br)c1	.	28%	-6%	50µM*	?	?
CN1CCc2nc(SCC(=O)Nc3ccc(F)cc3)c(C#N)cc2C1	-8%	.	.	-3%	.	6.3µM*
O=C(O)Cn1nnc(-c2cccs2)n1	6%	11%	-4%	-2%	4%	11%
O=C(COc1ccc(Cl)cc1)OCc1csc(Nc2ccccc2)n1	5%	19%	-23%	-29%	3%	10µM*
N#CC(C#N)=CC1=C2OC(c3ccccc3)=CC(c3ccccc3)=C2CCC1	.	2.8µM*	2.2µM*	?	4%	?
COc1ccc(S(=O)(=O)N2CCN(c3nc(-c4cccs4)nc4ccccc34)CC2)cc1OC	.	24%	-17%	.	.	.
C#CCOCCOCCOCCNc1nc(N2CCN(C(=O)[C@H](CC(N)=O)n3cc(C(N)[C@H](C)CC)nn3)CC2)nc(N2CCN(C(=O)[C@H](CC(N)=O)n3cc(C(N)[C@@H](C)CC)nn3)CC2)n1 (stereo not given in full)	-8%	33%	22µM*	.	-2%	.
SMILES	L3MBTL1 inh	HP1b chromo inh	JMJD2A Tudor inh	BAZ2B block	GLS inhibitor	G9a inh
Cc1ccc2nc(-c3ccc(Cl)c(NC(=O)COc4ccc([N+](=O)[O-])cc4)c3)oc2c1	.	52%	-12%	-3%	2%	9%[59 µM]
Nc1nc(N)c(S(=O)(=O)c2ccccc2)c(Nc2ccc(F)cc2)n1	.	13%	-15%	-12%	1%	-7%[59 µM]
Cc1ccc(C)c(NC(=O)CSc2sc3c(O)cc(=O)[nH]c3c2C#N)c1	.	10%	-23%	50µM*	-4%	-5%[59 µM]
CC1Cc2ccccc2N1CC(=O)Nc1cccc(S(N)(=O)=O)c1 (stereo not given)	?	-1%	-22%	-12%	-9%	0%
Oc1ccc(-c2nc(-c3ccc(O)c(O)c3)cs2)cc1	-28%	?	50µM*	?	?	8.9µM*
CCO/C(C)=N/n1c2nc3ccccc3nc2c2c(=O)n(C3CCCC3)c(C)nc21	-5%	30%	3%	-4%	-9%	56µM*
Cc1ccc(C2C(C(=O)c3sc(C)nc3C)=C(O)C(=O)N2CCN(C)C)o1 (stereo not given)	-1%	10%	-31%	13%	0%	45µM*
COc1ccccc1N1CCN(C(=O)c2cc(-c3ccc(C)c(F)c3)on2)CC1	.	39%	-13%	-4%	-2%	?
CN(C)c1ccc(NC(=O)CSC2=Nc3ccccc3C3=NC(CC(=O)NCc4ccc5c(c4)OCO5)C(=O)N23)cc1 (stereo not given)	.	-17%	?	?	?	?
COc1ccc(S(=O)(=O)N(C)C)cc1NC(=O)c1ccc(OCC(=O)N2CCOCC2)c(OC)c1	-4%	14%	-23%	10%	3%	50µM*
Cc1ccc(C(=O)O)cc1N1C(=O)c2cccc3c([N+](=O)[O-])ccc(c23)C1=O	22µM*	-16%	56µM*	50µM*	?	25µM*
O=C(Nc1ccc(N2CCCC2)c(Cl)c1)c1cccc(-c2cc3ccccc3oc2=O)c1	28µM*	-9%	-25%	-11%	10%	45µM*
Cc1ccc(-c2cc(NC(=O)COc3c(C)cc(C)cc3C)on2)cc1	.	44%	-13%	-8%	-2%	4%[59 µM]
Cc1cccc(NC(=O)c2oc3ccc(S(=O)(=O)N4CCC5(CC4)OCCO5)cc3c2C)c1C	.	17%	-15%	1%	3%	?
O=C1/C(=C/c2ccccc2F)SC(=S)N1CC(=O)N1CCCCC1c1cccnc1 (stereo not given)	.	43%	19%	?	1%	5µM*
CCC(=O)NC(/C=C/c1ccccc1)c1cc([N+](=O)[O-])c2cccnc2c1O (stereo not given)	6%	.	.	4.5µM*	.	3.2µM*
O=C(O)C(=O)/C(=C\c1ccc([N+](=O)[O-])cc1)c1ccc2ccccc2n1	1%	1%	?	?	4%	35µM*
